# Data taken from PubChem BioAssay AID1671189 (National Center for Advancing Translational Sciences (NCATS), 2021).
# In all, about 1,100 compounds went through this assay and about 70 (6%) were called active. Not shown: some 22% with an inconclusive outcome. Many of the other results were omitted from the sample, so actives are more common in it than they were. Values without a mark were called inactive. The call rests on the fitted dose curve; in most records, active means well fitted curve in the direction sought with a large enough effect; inconclusive means small, poorly fitted or top-dose-only effect, or another doubt; inactive means no such curve, though single readings can be large or run the other way.
# Biological target: Polyunsaturated fatty acid lipoxygenase ALOX12 (Homo sapiens) (UniProt P18054)
# Sequence (P18054 whole entry, looked up): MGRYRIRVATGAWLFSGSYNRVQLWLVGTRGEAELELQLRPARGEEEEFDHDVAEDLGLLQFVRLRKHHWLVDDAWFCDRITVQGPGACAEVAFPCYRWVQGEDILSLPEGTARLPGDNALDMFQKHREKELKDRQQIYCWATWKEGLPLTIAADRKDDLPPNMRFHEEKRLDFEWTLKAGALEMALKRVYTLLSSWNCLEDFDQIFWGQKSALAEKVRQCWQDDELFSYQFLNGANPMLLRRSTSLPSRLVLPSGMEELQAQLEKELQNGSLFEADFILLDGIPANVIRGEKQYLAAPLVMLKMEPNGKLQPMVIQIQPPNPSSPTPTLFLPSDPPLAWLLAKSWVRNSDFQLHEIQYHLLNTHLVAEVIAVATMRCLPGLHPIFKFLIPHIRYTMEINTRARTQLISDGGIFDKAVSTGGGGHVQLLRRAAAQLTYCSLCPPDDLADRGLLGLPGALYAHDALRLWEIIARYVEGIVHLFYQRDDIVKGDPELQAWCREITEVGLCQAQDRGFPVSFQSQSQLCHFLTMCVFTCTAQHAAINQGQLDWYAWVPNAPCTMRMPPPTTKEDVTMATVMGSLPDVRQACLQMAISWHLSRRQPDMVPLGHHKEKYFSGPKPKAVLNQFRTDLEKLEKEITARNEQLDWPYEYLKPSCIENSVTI
# Assay: Confirmatory qHTS assay for inhibitors of human arachidonate 12S-lipoxygenase (ALOX12): Round 2
# Conditions: purified human 12-LOX, xylenol orange absorbance; series mostly up to 125 µM; activity change, negative = inhibition: at the top concentration
# How it was run: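 Purified human enzyme (150 nM) in 25 mM Hepes, 0.01% Triton X-100, pH 7.0, preincubated 15 min with compound, then 40 uM arachidonic acid for 30 min at room temperature. Hydroperoxide detected by Fe-XO, read as 573/405 nm absorbance ratio.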
# On the % scale 0 is the no-effect control and ±100 the full control effect; potency means the concentration at half of the fitted maximal effect.
SMILES,"activity change, negative = inhibition",Potency
NC(=O)c1cccc(CN2CCC3(CC2)Cc2ccccc2N(C(=O)c2ccc(Cl)cc2)C3)c1,–,22.1 µM (active)
CN1CC(=O)N(C2CCNCC2)Cc2c(NCCc3cccc(F)c3)ncnc21,-18.2%,–
CCC(=O)NC(c1cc(Cl)c2cccnc2c1O)C(C)C (stereo not given),–,10.9 µM (active)
O=[S+]([O-])(c1ccccc1)N1CC(Oc2ccc(F)c(F)c2)C1,-14.7%,–
Cc1cc(C)cc(-c2ccc(CN3CCCC(c4nc5ccc(F)cc5c(=O)[nH]4)C3)cc2)c1 (stereo not given),-20.9%,–
N#Cc1ccc(CN2CCn3c(nn(-c4cccc(Cl)c4)c3=O)C2)cc1,-26.4%,–
CN1CCC(C(=O)N2Cc3ccccc3OC3(CCN(C(=O)N(C)C)CC3)C2)CC1,-22.8%,–
CCOc1ccc(CN2CCC3(Cc4ccccc4CNC3=O)C2)cc1 (stereo not given),-18.2%,–
O=C(c1ccccc1)N1CCn2c(nnc2C2CCNCC2)C1,-13.7%,–
CCc1nc2c(c(-c3ccc(OC)cc3)n1)CCN(Cc1ccc(OC)cc1)CC2,-27.7%,–
CN1CCCC2(Cc3ccccc3CN(C(=O)c3ccc(Cl)cc3)C2)C1 (stereo not given),-17.8%,–
Nc1cc(-c2ccccc2)ccc1O,–,0.273 µM (active)
CC(=O)NC(C)c1cc(Cl)c2cccnc2c1O (stereo not given),–,6.85 µM (active)
CCC(=O)N1Cc2ccccc2CC2(CCN(Cc3ccncc3)CC2)C1,1.87%,–
O=C(N1CCCCC1)N1CCCC(c2nnc3n2CCNC3)C1 (stereo not given),-7.37%,–
O=C1Nc2ccccc2CC12CN(CC1CCCC1)C2,13.7%,–
CCCc1nc(C)cc(N2CCC(NCCc3ccc(Cl)cc3)CC2)n1,–,2.24 µM (active)
O=C(c1ccccn1)N1CCn2c(nn(-c3ccc(Cl)cc3)c2=O)C1,-8.97%,–
CCOC(=O)N1CCC(NC)CC1,6.82%,–
COc1ccc(Nc2cnc3ccc(-c4cccc(CO)c4)nn23)cc1OC,-2.32% [at 64.5 µM],–
O=C1NCc2ccccc2CC12CCN(Cc1ccc(Br)cc1)C2 (stereo not given),–,17.5 µM (active)
COc1cccc(N2C(=O)NC(=NC3CCCCC3)C23CCCN(C(=O)c2ccccc2)C3)c1 (stereo not given),-11.8%,–
O=C1NCc2ccccc2CC12CCN(Cc1ccccc1Cl)C2 (stereo not given),-22.5%,–
C1CNCC(c2nc(C3CCOCC3)no2)C1 (stereo not given),-7.31% [at 64.5 µM],–

SMILES,"activity change, negative = inhibition",Potency
CCCCc1ncc(-c2nccn2C2CCNC2)[nH]1 (stereo not given),21.1% [at 64.5 µM],–
CC(=O)NC1(C)CCN(Cc2cnc(-c3ccccc3OCc3ccccc3)s2)CC1,–,4.47 µM (active)
CC(=O)N1Cc2ccccc2CC2(CCN(Cc3ccncc3)C2)C1 (stereo not given),-13.8%,–
Cn1ccnc1C(O)c1cc2n(n1)CCN(S(=O)(=O)C1CC1)C2 (stereo not given),1.79% [at 64.5 µM],–
CC(=O)NCCC(=O)N1Cc2ccccc2CC2(CCCN2CC2CCNCC2)C1 (stereo not given),-18%,–
CCOCCNc1ncnc2c1CN(C1CCNCC1)C(=O)CN2C,-10.1%,–
O=C(C1CCCC1)N1Cc2ccccc2CC2(CCN(Cc3cccnc3)C2)C1 (stereo not given),-28.9%,–
O=C(c1cc(C2CC2)nc2c1c(C1CCCN1)nn2-c1ccccc1)N1CCC(F)CC1 (stereo not given),-14.7%,–
COc1cccc(CNc2ncnc3c2CN(C2CCCNCC2)C(=O)CN3C)c1 (stereo not given),-12.4%,–
O=C(O)CCC(=O)N1Cc2ccccc2CC2(CCCN2CC2CCNC2)C1 (stereo not given),-22.5%,–
C[S+](=O)([O-])N1Cc2ccccc2CC2(CCCCN2CC2CCNCC2)C1 (stereo not given),-4.25%,–
Cc1cccc(-c2cnc3n[nH]c(-c4ccc5c(c4)OCO5)c3n2)c1,-11.5% [at 64.5 µM],–
COc1ccc(OC2CN(Cc3cccc4ccccc34)C2)cc1,-3.44%,–
OCC1CN(Cc2ccc(Cl)cc2)CC12CCNCC2 (stereo not given),-4.83% [at 64.5 µM],–
CNC(C)c1ccc(Oc2ccccc2)cc1 (stereo not given),-25.5%,–
CC(=O)N1CCC(C(=O)N2CCC3(CC2)NC(=O)N(c2cccc(Cl)c2)N3)CC1,–,12.6 µM (active)
COc1ccccc1C(=O)N1CCn2c(nnc2C2CCNCC2)C1,-23.8%,–
COc1ccc(N2CC3CCC(C2)N3C(=O)c2ccc3c(c2)OCO3)cc1,-19.9%,–
O=C(Nc1ccc(-c2cccc(F)c2)cc1)C1CCCN1Cc1cnc[nH]1 (stereo not given),13.7% [at 64.5 µM],–
Cn1nc(C2CCCNC2)c2c(C(=O)NCC(F)(F)F)cc(C3CC3)nc21 (stereo not given),-21.6%,–
N#Cc1cc2nc(O)c(O)nc2cc1[N+](=O)[O-],-5.48%,–
CC(=O)NC(c1ccco1)c1cc(Cl)c2cccnc2c1O (stereo not given),–,4.85 µM (active)
CC(C)C[C@@H](N)C(=O)O,-4.33%,–
CCC(CC)Nc1ncnc2c1CN(C1CCCNCC1)C(=O)CN2C (stereo not given),-2.09%,–

SMILES,"activity change, negative = inhibition",Potency
CN1CC(=O)N(C2CCCNCC2)Cc2c(NCc3cccs3)ncnc21 (stereo not given),-21.3%,–
COc1ccc(CN2Cc3[nH]cnc3C[C@H]2C(=O)NCc2ccco2)cc1,-22.1%,–
CC(=O)N1CCn2cc(C(=O)N3CCOCC3)nc2C1,-9.94%,–
CC(C)Nc1oc(-c2cccc3ccccc23)nc1C#N,11.9% [at 64.5 µM],–
Cc1ccc(-c2ccccc2CN)c(C)c1,-9.84%,–
CC(=O)N1CC2(CCCN(CC3CCCCC3)C2)Cc2ccccc21 (stereo not given),-4.35%,–
O=C1NCc2ccccc2CC12CCN(Cc1cc(O)cc(O)c1)C2 (stereo not given),-15%,–
O=[S+]([O-])(Nc1ccc(N2CCNCC2)cc1)c1ccc(NCc2ccc(Br)cc2O)cc1,–,21.7 µM (active)
CCOCCCNc1ncnc2c1CN(C1CCCNCC1)C(=O)CN2C (stereo not given),-3.49%,–
Cn1nc(C2CCCN2)c2c(C(=O)NCc3cccs3)cc(C3CC3)nc21 (stereo not given),-15.3%,–
O=C(O)CCC(=O)N1Cc2ccccc2CC2(CCCN2Cc2cccnc2)C1 (stereo not given),-6.82%,–
COc1cccc(N2C(=O)NC(=NC3CCCCC3)C23CCCN([S+](=O)([O-])c2cccs2)C3)c1 (stereo not given),-25.9%,–
CCCC(=O)N1Cc2ccccc2CC2(CCN(Cc3ccc(O)cc3)C2)C1 (stereo not given),-12.5%,–
O=C1NCc2ccccc2CC12CCN(Cc1ccc(Oc3ccccc3)cc1)C2 (stereo not given),–,55.5 µM (active)
CC(=O)NC1CC2(CCN(C(=O)Cc3c(C)noc3C)CC2)Oc2ccccc21 (stereo not given),-16.9%,–
CCC(=O)NC(c1cccs1)c1cc([N+](=O)[O-])c2cccnc2c1O (stereo not given),–,6.11 µM (active)
COc1ccc(N2CC3CCC(C2)N3Cc2cccc(Cl)c2)cc1,-10.1%,–
Cc1ccc(CN2CCC3(Cc4ccccc4CNC3=O)C2)cc1C (stereo not given),-25.3%,–
Cc1cc(C(=O)NC2CCNCC2)c2c(C3CCNCC3)noc2n1,-7.39%,–
COc1ccc(-c2nc(C3CC3)nc3c2CCN(C(=O)c2ccc(C(F)(F)F)cc2)CC3)cc1,-23.3%,–
O=Cc1ccc(-c2ccc(O)cc2)cc1,-27.2% [at 233 µM],–
CC(C)Nc1ncnc2c1CN(C1CCCNC1)C(=O)CN2C (stereo not given),-17.1%,–
